Laboratory results from PubChem BioAssay.
Active and inactive are the calls of the source. The rule behind the calls is not given here.

Molecular target: L-lactate dehydrogenase (Plasmodium falciparum (isolate CDC / Honduras)) (UniProt Q27743)
Assay: PfLDH activity inhibition – cell lysate, 3D7 strain, counter-screen for P. falciparum growth inhibition project (AID 2304);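 note: 0% = vehicle and 100% = reference inhibitor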
Conditions: P. falciparum 3D7 crude extract, LDH APAD/NBT absorbance; at 2 µM; stronger effect = higher value

Sequence of L-lactate dehydrogenase (Plasmodium falciparum (isolate CDC / Honduras)) (Q27743 whole entry, looked up): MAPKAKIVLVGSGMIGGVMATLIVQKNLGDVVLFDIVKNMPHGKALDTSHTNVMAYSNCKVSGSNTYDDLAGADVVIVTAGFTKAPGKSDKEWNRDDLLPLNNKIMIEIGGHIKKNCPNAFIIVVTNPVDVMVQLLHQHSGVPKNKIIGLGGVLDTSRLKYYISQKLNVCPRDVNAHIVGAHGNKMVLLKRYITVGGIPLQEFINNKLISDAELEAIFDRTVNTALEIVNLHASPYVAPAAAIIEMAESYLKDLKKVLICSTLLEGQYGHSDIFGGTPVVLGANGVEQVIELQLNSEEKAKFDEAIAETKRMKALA

| Compound | inhibition |
| --- | --- |
| Cc1ccc2c(-c3ccc([N+](=O)[O-])o3)cc(C)nc2c1 | 3% (inactive) |
| COc1ccc2nc(C)cc(Nc3ccc(Cl)c(Cl)c3)c2c1 | -8% (inactive) |
| COc1cc(NCCCCCNc2cc(Cl)nc3ccccc23)nc2ccccc12 | -3% (inactive) |
| COc1ccc(CN2CCCC(Nc3ccc(F)c(F)c3)C2)c(O)c1 (stereo not given) | 3% (inactive) |
| Cc1cc(N[C@@H](CC(C)C)C(=O)NCc2cccc(F)c2)nc(NCCc2ccccc2)n1 | -1% (inactive) |
| Cc1ccc(O)c(C(=O)c2cc(C(=O)Nc3ccccc3C)c(=O)n(-c3ccccc3C)c2)c1 | -8% (inactive) |
| COc1ccc2nc(C)cc(NN=Cc3cccc([N+](=O)[O-])c3)c2c1 | 7% (inactive) |
| C=CCOC(=O)N1CCC(CNCc2cccc(-c3cccc(-c4nc5c(C)cccc5[nH]4)c3)c2)C1 (stereo not given) | -2% (inactive) |
| Cc1[nH]c(C)c(-c2ccc(OCc3cc(F)cc(F)c3)nc2)c(=O)c1Cl | -6% (inactive) |
| COc1ccc(O)cc1/C=N/Nc1ccnc2cc(Cl)ccc12 | 3% (inactive) |
| Cc1cnc(NCC2CCCCC2)nc1N[C@@H](CC(C)C)C(=O)Nc1ccccc1 | -2% (inactive) |
| CN(C)CCN(C)Cc1ccc(-c2cccc(NC(=O)c3ccc(Cl)cc3)c2)cc1 | -5% (inactive) |
| C=CCn1c(Sc2ccc(C#N)c([N+](=O)[O-])c2)nnc1-c1cc(OC)cc(OC)c1 | 0% (inactive) |
| Cc1cccc2[nH]c(-c3cccc(-c4ccc(NC(=O)CC5NC(=O)c6ccccc65)cc4)c3)nc12 (stereo not given) | -7% (inactive) |
| Fc1ccc2nc(-c3ccc(-c4ccc(CN5CCC(CCN6CCCCC6)CC5)cc4)cc3)[nH]c2c1 | -9% (inactive) |
| CC(C)Oc1cc2c(cc1NS(=O)(=O)c1ccc(-c3ccc(Cl)s3)cc1F)CCN(C)CC2 | -5% (inactive) |
| COc1cc2c(cc1C(F)(F)F)N(C(=O)Nc1cc(F)cc(-c3cncnc3)c1)CC2 | -5% (inactive) |
| Cc1cccc(C)c1CNc1ccnc2cc(Br)ccc12 | -3% (inactive) |
| CN1CCN(c2cc3c(cc2Br)CCN3C(=O)Nc2ccc(-c3cnc4ccccc4c3)cc2)CC1 | 3% (inactive) |
| COCCCNC(=O)[C@H]1CNCCN1C(=O)c1ccccc1 | -2% (inactive) |

| Compound | inhibition |
| --- | --- |
| COc1ccc2nccc([C@@H](O)CN3CCC(NCc4ccc5c(c4)NC(=O)CS5)CC3)c2n1 | -3% (inactive) |
| O=C(/C=C/c1ccc(Cl)c(Cl)c1)NCCCCCN1CCCN(C(=O)Nc2ccc([N+](=O)[O-])cc2)CC1 | -1% (inactive) |
| CCn1ccc2c(N3CCCS3(=O)=O)cc(C(=O)N[C@@H](Cc3ccccc3)[C@H](O)CNC3CCCCC3)cc21 | 1% (inactive) |
| CC(=O)Nc1ccc(CN2CCCN(c3cc(NC(=O)c4cccc(C)c4)ccn3)CC2)cc1 | -1% (inactive) |
| CCN(CC)C(=NC(N)=NCCCCCCN=C(N)N=C(Nc1ccc(Cl)cc1)N(CC)CC)Nc1ccc(Cl)cc1 | 8% (inactive) |
| CCC(ON1C(N)=NC(N)=NC1(C)C)c1ccc(Cl)cc1 (stereo not given) | 3% (inactive) |
| NC(N)=NN=Cc1cc2ccccc2c2ccccc12 | 4% (inactive) |
| COc1ccc(C=NNc2ccnc3cc(F)c(C)cc23)c2ccccc12 | 3% (inactive) |
| CC(CN(C)C)C(=O)Nc1cccc(-c2ccc(-c3nc4ccccc4[nH]3)cc2)c1 (stereo not given) | -8% (inactive) |
| O=C(Nc1cccc(-c2csc(NC(=O)c3ccc4ccccc4c3)n2)c1)c1ccc2ccccc2c1 | -2% (inactive) |
| Clc1nc2ccccn2c1C=Cc1ccc2ccccc2n1 | -6% (inactive) |
| Cc1[nH]c(C)c(-c2ccc(Nc3ccc(C(F)(F)F)cn3)cc2)c(=O)c1Br | -2% (inactive) |
| COc1cc(F)c2nccc([C@@H](O)CN3CCC(NCc4nc5c(F)cccc5[nH]4)CC3)c2c1 | -4% (inactive) |
| O=C(Nc1ccc(-c2cccc(-c3nc4ccc(F)cc4[nH]3)c2)cc1)Nc1ccc(F)c(F)c1F | 3% (inactive) |
| COc1ccc(NC(=O)/C=C/c2cc(Br)ccc2F)cc1OCCN(C(C)C)C(C)C | -3% (inactive) |
| C[C@@H]1CCC[C@H](C)N1C[C@@H](O)CNS(=O)(=O)c1cccc(C(F)(F)F)c1 | -4% (inactive) |
| Clc1ccc(Cc2nc3ccccc3[nH]2)cc1Cl | 0% (inactive) |
| CCCCOc1c(CNCCCCCCNCc2ccc3ccccc3c2OCCCC)ccc2ccccc12 | 7% (inactive) |
| O=C(/C=C/c1ccccc1Cl)Nc1ccc(Br)c(OCCN2CCCCC2)c1 | -4% (inactive) |
| CC(C)Cc1nc(N)nc(N)c1-c1ccc(Cl)cc1 | 6% (inactive) |

Tested on: not listed separately
Assay: inhibition of 3D7 malaria parasite growth – strain 3D7 (AID 2306);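 note: 0% = DMSO wells and 100% = chloroquine plus artemisinin control wells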
Conditions: P. falciparum 3D7 erythrocytic growth, LDH absorbance, 72 h; at 2 µM; stronger effect = higher value

| Compound | growth inhibition |
| --- | --- |
| Cc1ccc2c(-c3ccc([N+](=O)[O-])o3)cc(C)nc2c1 | 95% (active) |
| COc1ccc2nc(C)cc(Nc3ccc(Cl)c(Cl)c3)c2c1 | 100% (active) |
| COc1cc(NCCCCCNc2cc(Cl)nc3ccccc23)nc2ccccc12 | 103% (active) |
| COc1ccc(CN2CCCC(Nc3ccc(F)c(F)c3)C2)c(O)c1 (stereo not given) | 95% (active) |
| Cc1cc(N[C@@H](CC(C)C)C(=O)NCc2cccc(F)c2)nc(NCCc2ccccc2)n1 | 88% (active) |
| Cc1ccc(O)c(C(=O)c2cc(C(=O)Nc3ccccc3C)c(=O)n(-c3ccccc3C)c2)c1 | 98% (active) |
| COc1ccc2nc(C)cc(NN=Cc3cccc([N+](=O)[O-])c3)c2c1 | 102% (active) |
| C=CCOC(=O)N1CCC(CNCc2cccc(-c3cccc(-c4nc5c(C)cccc5[nH]4)c3)c2)C1 (stereo not given) | 102% (active) |
| Cc1[nH]c(C)c(-c2ccc(OCc3cc(F)cc(F)c3)nc2)c(=O)c1Cl | 97% (active) |
| COc1ccc(O)cc1/C=N/Nc1ccnc2cc(Cl)ccc12 | 103% (active) |
| Cc1cnc(NCC2CCCCC2)nc1N[C@@H](CC(C)C)C(=O)Nc1ccccc1 | 96% (active) |
| CN(C)CCN(C)Cc1ccc(-c2cccc(NC(=O)c3ccc(Cl)cc3)c2)cc1 | 97% (active) |
| C=CCn1c(Sc2ccc(C#N)c([N+](=O)[O-])c2)nnc1-c1cc(OC)cc(OC)c1 | 96% (active) |
| Cc1cccc2[nH]c(-c3cccc(-c4ccc(NC(=O)CC5NC(=O)c6ccccc65)cc4)c3)nc12 (stereo not given) | 100% (active) |
| Fc1ccc2nc(-c3ccc(-c4ccc(CN5CCC(CCN6CCCCC6)CC5)cc4)cc3)[nH]c2c1 | 100% (active) |
| CC(C)Oc1cc2c(cc1NS(=O)(=O)c1ccc(-c3ccc(Cl)s3)cc1F)CCN(C)CC2 | 99% (active) |
| COc1cc2c(cc1C(F)(F)F)N(C(=O)Nc1cc(F)cc(-c3cncnc3)c1)CC2 | 97% (active) |
| Cc1cccc(C)c1CNc1ccnc2cc(Br)ccc12 | 95% (active) |
| CN1CCN(c2cc3c(cc2Br)CCN3C(=O)Nc2ccc(-c3cnc4ccccc4c3)cc2)CC1 | 99% (active) |
| COCCCNC(=O)[C@H]1CNCCN1C(=O)c1ccccc1 | 97% (active) |

| Compound | growth inhibition |
| --- | --- |
| COc1ccc2nccc([C@@H](O)CN3CCC(NCc4ccc5c(c4)NC(=O)CS5)CC3)c2n1 | 101% (active) |
| O=C(/C=C/c1ccc(Cl)c(Cl)c1)NCCCCCN1CCCN(C(=O)Nc2ccc([N+](=O)[O-])cc2)CC1 | 97% (active) |
| CCn1ccc2c(N3CCCS3(=O)=O)cc(C(=O)N[C@@H](Cc3ccccc3)[C@H](O)CNC3CCCCC3)cc21 | 97% (active) |
| CC(=O)Nc1ccc(CN2CCCN(c3cc(NC(=O)c4cccc(C)c4)ccn3)CC2)cc1 | 92% (active) |
| CCN(CC)C(=NC(N)=NCCCCCCN=C(N)N=C(Nc1ccc(Cl)cc1)N(CC)CC)Nc1ccc(Cl)cc1 | 97% (active) |
| CCC(ON1C(N)=NC(N)=NC1(C)C)c1ccc(Cl)cc1 (stereo not given) | 91% (active) |
| NC(N)=NN=Cc1cc2ccccc2c2ccccc12 | 100% (active) |
| COc1ccc(C=NNc2ccnc3cc(F)c(C)cc23)c2ccccc12 | 101% (active) |
| CC(CN(C)C)C(=O)Nc1cccc(-c2ccc(-c3nc4ccccc4[nH]3)cc2)c1 (stereo not given) | 98% (active) |
| O=C(Nc1cccc(-c2csc(NC(=O)c3ccc4ccccc4c3)n2)c1)c1ccc2ccccc2c1 | 89% (active) |
| Clc1nc2ccccn2c1C=Cc1ccc2ccccc2n1 | 86% (active) |
| Cc1[nH]c(C)c(-c2ccc(Nc3ccc(C(F)(F)F)cn3)cc2)c(=O)c1Br | 99% (active) |
| COc1cc(F)c2nccc([C@@H](O)CN3CCC(NCc4nc5c(F)cccc5[nH]4)CC3)c2c1 | 99% (active) |
| O=C(Nc1ccc(-c2cccc(-c3nc4ccc(F)cc4[nH]3)c2)cc1)Nc1ccc(F)c(F)c1F | 100% (active) |
| COc1ccc(NC(=O)/C=C/c2cc(Br)ccc2F)cc1OCCN(C(C)C)C(C)C | 100% (active) |
| C[C@@H]1CCC[C@H](C)N1C[C@@H](O)CNS(=O)(=O)c1cccc(C(F)(F)F)c1 | 99% (active) |
| Clc1ccc(Cc2nc3ccccc3[nH]2)cc1Cl | 98% (active) |
| CCCCOc1c(CNCCCCCCNCc2ccc3ccccc3c2OCCCC)ccc2ccccc12 | 96% (active) |
| O=C(/C=C/c1ccccc1Cl)Nc1ccc(Br)c(OCCN2CCCCC2)c1 | 99% (active) |
| CC(C)Cc1nc(N)nc(N)c1-c1ccc(Cl)cc1 | 96% (active) |
